Experimental data as given in PubChem BioAssay.
The source made the active and inactive calls. The rule behind the calls is not given here.

The compounds below were run against Pantothenate synthetase (Mycobacterium tuberculosis (strain ATCC 25618 / H37Rv)) (UniProt P9WIL5) (assay: Coupled enzyme confirmation of inhibitors against recombinant Mtb PanC (AID 375;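 note: 0% = full reaction with vehicle and 100% = no enzyme background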)). Conditions: coupled enzyme assay; at 10 µM, stronger effect = higher value.
Chain of Pantothenate synthetase (Mycobacterium tuberculosis (strain ATCC 25618 / H37Rv)) (P9WIL5 whole entry, looked up): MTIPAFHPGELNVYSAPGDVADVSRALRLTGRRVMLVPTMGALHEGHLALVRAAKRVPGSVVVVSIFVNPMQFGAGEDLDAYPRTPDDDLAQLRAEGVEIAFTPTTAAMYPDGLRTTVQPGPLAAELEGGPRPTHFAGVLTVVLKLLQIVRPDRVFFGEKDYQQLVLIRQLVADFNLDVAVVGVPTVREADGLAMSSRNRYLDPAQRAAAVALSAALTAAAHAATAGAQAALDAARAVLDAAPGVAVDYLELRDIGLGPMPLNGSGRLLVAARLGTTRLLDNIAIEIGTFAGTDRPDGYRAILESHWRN

SMILES	inhibition
Cc1cccc2cc(COC(=O)C(C)(C)C)c(=O)[nH]c12	0% (inactive)
O=C(Cn1ncc2c1-c1ccccc1OC2)N1CCN(c2ccccn2)CC1	0% (inactive)
O=C(C1CCC(CNS(=O)(=O)c2cccc3cccnc23)CC1)N1CCCC1 (stereo not given)	0% (inactive)
OCCN(CCO)c1nc(N2CCCCC2)c2nc(N(CCO)CCO)nc(N3CCCCC3)c2n1	0% (inactive)
O=C(C1CCN(S(=O)(=O)c2cnc[nH]2)CC1)N1CCN(c2ncccn2)CC1	0% (inactive)
CC1=C(C(=O)N2CCCCC2)C(c2cccs2)C2=C(CCCC2=O)N1 (stereo not given)	0% (inactive)
CC1=C(C(=O)OCc2ccccc2)C(c2ccco2)n2ncnc2N1 (stereo not given)	0% (inactive)
CCNc1oc(COc2cccc(C)c2)nc1C#N	5% (inactive)
Cn1c(=O)n(C)c2cc(NC(=O)C(F)(F)F)ccc21	0% (inactive)
O=C(C1CCCN(S(=O)(=O)c2cnc[nH]2)C1)N1CCN(c2ccc(Cl)cc2)CC1 (stereo not given)	0% (inactive)
CO[C@H]1C[C@@H]2CC[C@@H](C)[C@@](O)(O2)C(=O)C(=O)N2CCCC[C@H]2C(=O)O[C@H]([C@H](C)C[C@@H]2CC[C@@H](O)[C@H](OC)C2)CC(=O)[C@H](C)C=C(C)[C@@H](O)[C@@H](OC)C(=O)[C@H](C)C[C@H](C)C=CC=CC=C1C	0% (inactive)
CC(C)(C)C(=O)CNS(=O)(=O)c1ccc(S(=O)(=O)NC2CCCC2)cc1	0% (inactive)
CC1=C(C(=O)NCc2ccccc2)C(c2ccccc2OCC(N)=O)NC(=O)N1 (stereo not given)	0% (inactive)
COC(=O)c1ccccc1NC(=O)C1CCCCC1C(=O)O (stereo not given)	0% (inactive)
COc1ccc(Nc2ncnc3c2cnn3-c2ccccc2)cc1OC	1% (inactive)
COc1ccc(C2=NO[C@@H]3C(=O)N(c4cccc(C)c4C)C(=O)[C@H]23)cc1OC	1% (inactive)
COc1cc(NC(=O)c2cc(CC(C)C)on2)c(OC)cc1Cl	5% (inactive)
CN(c1cccc(NC(=O)COc2ccccc2)c1)S(C)(=O)=O	6% (inactive)
COc1ccc(Cl)c(NC(=O)NCCN2CCN(c3ccccc3)CC2)c1	0% (inactive)
CCCCNc1cc(C)oc(=O)c1C(C)=O	4% (inactive)

SMILES	inhibition
Cc1ccc(C)c(OCC(O)CN2C(C)CCCC2C)c1 (stereo not given)	0% (inactive)
Cc1c(C(=O)OCCOC(C)C)[nH]c2c1C(=O)CC(c1ccco1)C2 (stereo not given)	0% (inactive)
CCOCCCNC(=O)Cn1ncc2c(=O)oc3ccccc3c21	0% (inactive)
COc1cccc(-c2cc(C(=O)Nc3c(C)nn(Cc4ccccc4)c3C)no2)c1	0% (inactive)
Cc1cc2c(nn1)CCC/C2=N\O	2% (inactive)
C/C(=C\c1ccco1)C1C(C#N)=C(N)OC2=C1C(=O)CC(C)(C)C2 (stereo not given)	12% (inactive)
Cc1cc(=O)oc2c(CN3CCN(C)CC3)c(O)c(Cl)cc12	7% (inactive)
CCCCCC1CC(CC#CCN2CCOCC2)C(=O)O1 (stereo not given)	7% (inactive)
Cc1nnc(N2C(=O)C(O)=C(C(=O)c3ccco3)C2c2ccc(F)cc2)s1 (stereo not given)	0% (inactive)
CCOC(=O)c1c(NC(=O)CSc2nc3c(c(=O)n(C)c(=O)n3C)n2C(C)C)sc(C)c1C	10% (inactive)
CCCC(=O)OCCn1c(Br)nc2c1c(=O)[nH]c(=O)n2C	7% (inactive)
O=C(CSc1nnnn1-c1ccc2c(c1)OCO2)NCc1cccs1	0% (inactive)
COc1ccc(CCn2c(-c3ccco3)nc3nc4ccccc4nc32)cc1	0% (inactive)
CC(=O)c1ccc(Oc2cc(C)nc(-n3nc(C)cc3C)n2)cc1	4% (inactive)
COc1ccc(N2CCN(Cc3nc4c(c(=O)n(C)c(=O)n4C)n3Cc3ccccc3C)CC2)cc1	7% (inactive)
Cc1cc(=O)n(CC(C)C)c(O)c1C#N	0% (inactive)
CCN(CC)CCN1C(=O)C(O)=C(C(=O)c2ccco2)C1c1ccccn1 (stereo not given)	8% (inactive)
COc1ccccc1-c1coc2c(CN3CCN(CCO)CC3)c(O)ccc2c1=O	0% (inactive)
CCCn1nnc(NCc2ccc(OCc3cccs3)c(OC)c2)n1	0% (inactive)
CC1(C)CC(=O)C2=C(C1)OC(=O)C2(NC(=O)c1cccs1)C(F)(F)F (stereo not given)	1% (inactive)
